The nature of test [1]: qHTS of pediatric cancer cell lines to identify multiple opportunities for drug repurposing: Primary screen for TC32 cells (AID 1347089). Further: nearly all actives have a fitted effect of over 60% in size. Further: potency means the concentration at half of the fitted maximal effect. Summed up: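 A viability screen of TC32 cells was run over 48 h, with primary MIPE doses spanning 0.78 nM–46 µM and NPC doses 0.59 nM–46 µM. ATP luminescence (CellTiter-Glo) served as the read-out.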
A general note: Quantitative high-throughput screening tests each substance at several concentrations.

Test [2] in a line: qHTS of pediatric cancer cell lines to identify multiple opportunities for drug repurposing: Primary screen for DAOY cells (AID 1347090). Further: nearly all actives have a fitted effect of over 55% in size. Further: potency means the concentration at half of the fitted maximal effect. Summed up: (§1)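 Eight- or eleven-point concentration series, 48 h treatment at 37 degrees C in growth media; readout CellTiter-Glo luminescence. Potency and efficacy were taken from the concentration-response curves.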
Test [3] in a line: qHTS of pediatric cancer cell lines to identify multiple opportunities for drug repurposing: Primary screen for SJ-GBM2 cells (AID 1347091). Further: potency means the concentration at half of the fitted maximal effect. Summed up:
as §1

A short description of test [4]: qHTS of pediatric cancer cell lines to identify multiple opportunities for drug repurposing: Primary screen for A673 cells (AID 1347092). Further: nearly all actives have a fitted effect of over 45% in size. Further: potency means the concentration at half of the fitted maximal effect. Summed up:
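Titration-based qHTS on A673 cells: MIPE compounds spanned 11 points (0.78 nM to 46 µM final), NPC compounds 8 points (0.59 nM to 46 µM final). Viability after 48 h was measured by ATP luminescence.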

A short description of test [5]: qHTS of pediatric cancer cell lines to identify multiple opportunities for drug repurposing: Primary screen for SK-N-MC cells (AID 1347093). Further: potency means the concentration at half of the fitted maximal effect. The method, boiled down:
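Metabolically active cells were quantified by ATP-dependent luminescence (CellTiter-Glo, 15 min at room temperature) following 48 h treatment. Cells had been plated at 500-1,000 per well and settled for 5 h beforehand.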

Test [6] can be described thus: qHTS of pediatric cancer cell lines to identify multiple opportunities for drug repurposing: Primary screen for BT-37 cells (AID 1347094). Further: potency means the concentration at half of the fitted maximal effect. Summed up: (§2)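 Viability was measured as metabolically active cells after 48 hours of treatment, read by CellTiter-Glo luminescence. Compounds were tested at multiple final concentrations, giving concentration-response curves.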
Test [7] is described as follows: qHTS of pediatric cancer cell lines to identify multiple opportunities for drug repurposing: Primary screen for NB-EBc1 cells (AID 1347095). Further: potency means the concentration at half of the fitted maximal effect. Summed up:
as §2

Test [8] can be described thus: qHTS of pediatric cancer cell lines to identify multiple opportunities for drug repurposing: Primary screen for U-2 OS cells (AID 1347096). Further: nearly all actives have a fitted effect of over 50% in size. Further: potency means the concentration at half of the fitted maximal effect. The method, boiled down: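 Cells (500-1,000/well) in growth media were settled 5 h at 37 degrees C, then given compounds for 48 h. Viability was read as CellTiter-Glo luminescence. Primary runs used MIPE at 11 points (0.78 nM-46 µM) and NPC at 8 points (0.59 nM-46 µM); follow-ups used 11 points.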

Test [9] addresses Tyrosine-protein phosphatase non-receptor type substrate 1 (Homo sapiens) + Leukocyte surface antigen CD47 (Homo sapiens) (UniProt P78324+Q08722). Put plainly: CD47-SIRPalpha protein protein interaction - Alpha assay qHTS validation (AID 1347059).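 Further: bead proximity luminescence from CD47 binding SIRPalpha after compound preincubation with SIRPalpha.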 From the text: SIRPalpha is a myeloid cell expressed immunomodulatory receptor that binds the tumor expressed immune checkpoint CD47. Therapeutic disruption of this interaction leads to immune-mediated tumor rejection. This assay was used to quantitate CD47-SIRPalpha binding biochemically and evaluate chemical libraries for novel CD47-SIRPalpha inhibitors. To recapitulate the biological interaction of CD47 and SIRPalpha, we designed expression constructs to produce their recombinant, soluble, extracellular interaction domains. CD47 was produced with an N-terminal 6His tag. SIRPalpha was produced with an N-terminal Avi-Tag for site-specific biotin incorporation. The CD47-SIRPalpha interaction was measured by AlphaScreen using affinity tag linked reagents (Ni-NTA acceptor bead and streptavidin donor bead). SIRPalpha without biotin incorporation was used as a positive control inhibitor.
PROTOCOL TABLE (as described by Miller, T. et al. 2019)
SEQUENCE No. (e.g., 1, 2, 3, etc.); […] (e.g., Cells, Incubation, Reagent, etc.); VALUE and DESCRIPTION.
1a. Reagent. 2 uL SIRPalpha-biotin (25 nM) added to respective wells in Assay buffer; white/solid bottom high base, med bind 1536-well plates (Greiner 789075)
1b. Reagent. 2 uL Assay buffer negative control for background fluorescence
2. Reagent. 23 nL library compounds (7-pt, 1:4 intraplate titration series) or DMSO control transferred by Pin Tool
3. Centrifuge. […]

In test [10] the target is Parathyroid hormone/parathyroid hormone-related peptide receptor (Homo sapiens) (UniProt Q03431). Put plainly: qHTS for PTHR1 Agonists: Optimization Screen against the NCGC LOPAC library (AID 1347079).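 Further: GloSensor cAMP luminescence in HEK-293 GP2 cells expressing human PTHR1 with IBMX.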 The method, boiled down:
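HEK-293 GP2 cells, PTHR1 + GloSensor cAMP; 3000 cells/well, o/n. Luciferin + IBMX 0.5mM each (stock), 1 hr 37C. Cpd titration, 1 hr 37C. Lum after 15 min RT. Ctrl M-PTH(1-15) top 10uM.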

SMILES strings stand for the structures. Results filed as inconclusive are left out. The source made the active and inactive calls. The call rests on the fitted dose curve; in most records, active means well fitted curve in the direction sought with a large enough effect; inconclusive means small, poorly fitted or top-dose-only effect, or another doubt; inactive means no such curve, though single readings can be large; an effect the other way counts as inactive or inconclusive.

Chain of Tyrosine-protein phosphatase non-receptor type substrate 1 (Homo sapiens) + Leukocyte surface antigen CD47 (Homo sapiens) (P78324 whole entry, looked up, the tested form may be a part): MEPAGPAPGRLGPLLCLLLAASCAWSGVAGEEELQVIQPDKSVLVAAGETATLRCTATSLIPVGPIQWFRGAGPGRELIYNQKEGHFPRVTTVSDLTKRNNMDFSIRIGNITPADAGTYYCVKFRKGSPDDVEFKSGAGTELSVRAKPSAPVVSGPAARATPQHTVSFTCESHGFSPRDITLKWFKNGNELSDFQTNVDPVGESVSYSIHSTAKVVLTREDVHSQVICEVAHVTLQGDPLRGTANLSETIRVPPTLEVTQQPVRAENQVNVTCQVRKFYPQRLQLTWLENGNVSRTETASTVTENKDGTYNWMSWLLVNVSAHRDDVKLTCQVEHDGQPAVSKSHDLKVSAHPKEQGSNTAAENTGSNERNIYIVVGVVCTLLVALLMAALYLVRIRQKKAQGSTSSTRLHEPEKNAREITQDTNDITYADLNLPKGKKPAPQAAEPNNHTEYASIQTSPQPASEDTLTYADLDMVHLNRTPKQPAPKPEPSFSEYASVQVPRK
Chain of Tyrosine-protein phosphatase non-receptor type substrate 1 (Homo sapiens) + Leukocyte surface antigen CD47 (Homo sapiens) (Q08722 whole entry, looked up, the tested form may be a part): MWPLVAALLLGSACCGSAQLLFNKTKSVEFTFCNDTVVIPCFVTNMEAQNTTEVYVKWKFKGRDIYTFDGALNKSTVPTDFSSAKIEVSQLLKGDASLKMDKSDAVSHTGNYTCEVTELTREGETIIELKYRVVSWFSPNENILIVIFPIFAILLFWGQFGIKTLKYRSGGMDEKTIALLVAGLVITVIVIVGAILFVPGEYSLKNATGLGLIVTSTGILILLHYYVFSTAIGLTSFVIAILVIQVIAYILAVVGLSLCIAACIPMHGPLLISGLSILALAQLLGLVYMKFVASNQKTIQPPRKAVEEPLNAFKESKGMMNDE
Chain of Parathyroid hormone/parathyroid hormone-related peptide receptor (Homo sapiens) (Q03431 whole entry, looked up): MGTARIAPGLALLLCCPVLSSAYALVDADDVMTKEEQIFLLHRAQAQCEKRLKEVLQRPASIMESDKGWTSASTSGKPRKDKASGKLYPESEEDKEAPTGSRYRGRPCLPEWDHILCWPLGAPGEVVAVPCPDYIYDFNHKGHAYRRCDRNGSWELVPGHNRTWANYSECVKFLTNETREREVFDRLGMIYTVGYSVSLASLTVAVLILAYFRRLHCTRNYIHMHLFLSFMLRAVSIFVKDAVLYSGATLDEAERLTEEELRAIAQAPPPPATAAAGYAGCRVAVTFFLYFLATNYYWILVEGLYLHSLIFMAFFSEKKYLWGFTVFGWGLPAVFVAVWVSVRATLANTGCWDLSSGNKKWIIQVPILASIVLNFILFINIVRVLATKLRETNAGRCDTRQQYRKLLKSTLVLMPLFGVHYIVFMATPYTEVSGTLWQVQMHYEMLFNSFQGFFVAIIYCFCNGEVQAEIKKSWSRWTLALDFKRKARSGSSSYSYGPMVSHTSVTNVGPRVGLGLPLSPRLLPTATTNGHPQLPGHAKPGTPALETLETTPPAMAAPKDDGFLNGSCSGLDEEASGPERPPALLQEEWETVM

With `Nc1cc(C(F)(F)F)c(-c2cc(N3CCOCC3)nc(N3CCOCC3)n2)cn1`, the Potency is 2620 nM (active) in [1]; 372 nM (active) in [2]; 296 nM (active) in test [3]; 235 nM (active) in [4]; 29.6 nM (active) in test [5]; 1530 nM (active) in [6]. Also, the Potency in [7] is 166 nM (active).

On to `Cc1nc2cnc3ccc(C#Cc4cccnc4)cc3c2n1-c1ccc(C(C)(C)C#N)cc1`, for which the Potency in test [1] is 330 nM (active); in test [2], 118 nM (active); in test [3], 332 nM (active); in test [4], 9.3 nM (active); in [5], 46.9 nM (active); in [6], 217 nM (active). The Potency in [7] was 833 nM (active).

Turning to `CCn1cc(-c2ccnc3[nH]c(-c4cccc(CN(C)C)c4)cc23)c(-c2ccc(NC(=O)N(C)C)cc2)n1`, the Potency was 104 nM (active) in test [1]; 5900 nM (active) in test [2]; 83.3 nM (active) in test [3]; 4690 nM (active) in test [4]; 46.9 nM (active) in test [5]; 19300 nM (active) in test [6]. The Potency in test [7] was 469 nM (active); in [8], 18700 nM (active).

For `Cc1ccc(-c2ncn(-c3ccc(Nc4nccc(-c5cccc(N6CCOCC6)c5)n4)cc3)n2)cn1`, the Potency in test [1] is 330 nM (active); in test [2] it was 187 nM (active); in test [3] it was 105 nM (active); in test [4] it was 93.5 nM (active); in [5] it was 66.2 nM (active); in test [6], 122 nM (active). Also, the Potency in test [7] is 209 nM (active); in test [8], 235 nM (active).

For `CC(C)[C@H](C(=O)Nc1ccc(C(=O)NO)cc1)c1ccccc1`, the Potency is 3300 nM (active) in test [1]; 1870 nM (active) in [2]; 590 nM (active) in [3]; 1180 nM (active) in test [4]; 469 nM (active) in [5]; 2170 nM (active) in test [6]. The Potency in test [7] is 526 nM (active); in [8], 1180 nM (active).

For the molecule `O=C(NC1CCNCC1)c1[nH]ncc1NC(=O)c1c(Cl)cccc1Cl`, the Potency in test [1] was 2340 nM (active); in test [2], 1180 nM (active); in test [3], 833 nM (active); in [4], 59 nM (active); in test [5], 526 nM (active); in test [6], 1370 nM (active). Besides, in [7], the Potency is 1870 nM (active).

`Cc1[nH]c2ccccc2c1CCNCc1ccc(C=CC(=O)NO)cc1`: the Potency in test [1] was 1650 nM (active); in [2] it was 469 nM (active); in test [3] it was 148 nM (active); in test [4] it was 148 nM (active); in test [5] it was 148 nM (active); in test [6] it was 273 nM (active). For the same molecule, the Potency in test [7] was 372 nM (active); in test [8], 469 nM (active).

On to `O=c1c2ccccc2nc2n1CCc1c-2[nH]c2ccccc12`, for which the result in test [9] and in test [10] was inactive. The Potency result in test [1], in test [2], in [3], in test [7] and in test [8] was “inactive” each time.

Turning to `CN(c1ncccc1CNc1nc(Nc2ccc3c(c2)CC(=O)N3)ncc1C(F)(F)F)S(C)(=O)=O`, the Potency in test [1] was 13100 nM (active); in test [2], 18700 nM (active); in test [3] it was 3320 nM (active); in test [4] it was 4690 nM (active); in test [5], 2960 nM (active); in [6], 9680 nM (active). In [7], the Potency is 4690 nM (active). The Potency result in test [8] is “inactive”.

On to `CCCCOc1c(C(=O)c2c(F)cc(C)cc2F)cnc2n[nH]cc12`, for which the Potency entry in test [1] is “inactive”. Moreover, the Potency is 11800 nM (active) in [2]; 1180 nM (active) in test [3]; 2350 nM (active) in [4]; 1660 nM (active) in [5]; 17200 nM (active) in [6]; 2350 nM (active) in test [7].

As to `C#Cc1cccc(Nc2ncnc3cc(OC)c(OCCCCCCC(=O)NO)cc23)c1`, the Potency in test [1] was 5230 nM (active); in test [2] it was 59 nM (active); in [3], 118 nM (active); in test [4], 9.3 nM (active); in [5], 11.8 nM (active); in test [6], 611 nM (active). Also, the Potency in test [7] was 148 nM (active); in test [8], 1480 nM (active).

Regarding `Nc1ccc(S(=O)(=O)Nc2ncccn2)cc1`, the Potency result in test [1], in [2], in [3], in test [4], in test [6] and in test [7] was “inactive” in each case. Besides, the Potency result in [8] was “inactive”. Moreover, the Potency in test [5] is 23500 nM (active).

For the molecule `CC(O)C1C(=O)N2C(C(=O)O)=C(SC3CNC(C(=O)N(C)C)C3)C(C)C12` (stereo not given), the Potency result in test [1], in test [2], in test [3], in test [4], in test [5] and in test [6] was “inactive” throughout. Also, the Potency result in [7] and in [8] was “inactive” in each case.

In the case of `CNC(=O)c1nn(C)c2c1C(C)(C)Cc1cnc(Nc3ccc(N4CCN(C)CC4)cc3)nc1-2`, the Potency was 2620 nM (active) in [1]; 11800 nM (active) in [2]; 1870 nM (active) in test [3]; 2960 nM (active) in [4]; 590 nM (active) in test [5]; 1720 nM (active) in test [6]. Moreover, the results for the Potency in [7] and in [8] were 2350 nM (active) and 5900 nM (active), respectively.

`CCn1nnc2c(N3CCOCC3)nc(-c3ccc(NC(=O)Nc4ccc(C(=O)N5CCN(C)CC5)cc4)cc3)nc21`: the Potency is 29.4 nM (active) in [1]; 235 nM (active) in test [2]; 46.9 nM (active) in [3]; 93.5 nM (active) in [4]; 5.9 nM (active) in test [5]; 17.2 nM (active) in [6]. Also, the Potency in test [7] was 743 nM (active).

`Nc1ccn([C@@H]2CS[C@H](CO)O2)c(=O)n1`: the Potency entry in [1], in test [2], in test [3], in [4], in test [5] and in test [6] was “inactive” in each case. Moreover, the Potency entry in test [7] and in test [8] was “inactive” each time.

Take `C[C@@H]1COC(Nc2ccc3ncnc(Nc4ccc(OCc5nccs5)c(Cl)c4)c3c2)=N1`: the Potency result in [1] was “inactive”. Also, the Potency in [2] is 935 nM (active); in test [3], 23500 nM (active); in test [4], 935 nM (active); in [5] it was 2350 nM (active); in [6], 24300 nM (active); in test [7] it was 2640 nM (active).

In the case of `CCN(CC)CCCCNc1ncc2cc(-c3cc(OC)cc(OC)c3)c(NC(=O)NC(C)(C)C)nc2n1`, the Potency result in test [1] and in test [2] was “inactive” in each case. In addition, the Potency in [3] is 14800 nM (active); in [4] it was 18700 nM (active); in test [5] it was 23500 nM (active); in [6] it was 19300 nM (active).
